Assay [1] can be described thus: ACEA_ER_80hr: ACEA Biosciences xCELLigence Real-Time Cell Analysis on Estrogen Receptor Agonism for Proliferation (AID 2282667; active = hit-call score of the fitted dose curve at least 0.9, where 1 is the maximum). To be noted: T47D proliferation, impedance (xCELLigence), 80 h. The method, boiled down: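 T47D human breast cells were seeded on electrode plates, monitored overnight, then exposed continuously to compounds in eight-point 1:4 dilutions from 100 uM (max 0.5% DMSO). Impedance-based growth was read at 80 h, fitted upward relative to DMSO.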

Assay [2] in a line: ATG_CRE_CIS: Attagene CIS-FACTORIAL HepG2 Assay for human cAMP Responsive Element (CRE) binding protein 3 (AID 2282926). Conditions: HepG2 CRE cis-reporter, Attagene multiplexed mRNA; actives raise or lower the signal. In short, it runs like this:
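Capillary electrophoresis of 6-FAM-labelled, HpaI-digested PCR products quantified reporter transcripts. These came from HepG2 transiently transfected with cis-element reporters and exposed to test chemicals for 24 hours, with DMSO defining baseline activity.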

Assay [3] deals with CCAAT/enhancer-binding protein beta (Homo sapiens) (UniProt P17676). Put plainly: ATG_C_EBP_CIS: Attagene CIS-FACTORIAL HepG2 Assay for human CCAAT/Enhancer Binding Protein (C/EBP) beta (AID 2282927). To be noted: HepG2 Attagene cis-factorial transcription factor reporter; actives raise or lower the signal. In short, it runs like this:
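HepG2 transiently transfected with multiplexed reporter units under cis-regulatory promoters reporting endogenous C/EBPb activity. After 24 h exposure, reporter mRNA assayed by RT-PCR, fluorescent labelling, HpaI digestion and capillary electrophoresis; bidirectional fitting versus DMSO.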

Assay [4] can be described thus: ATG_CMV_CIS: Attagene CIS-FACTORIAL HepG2 Assay for human CMV (Internal Marker) (AID 2282928).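 Also: endpoint acts as a background internal control marker rather than a target.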 Conditions: HepG2 CMV promoter reporter, transcription factor profiling; actives raise or lower the signal. The method, boiled down: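 Reporter transcripts from transfected HepG2 cells are isolated after 24 h of chemical dosing, reverse-transcribed and amplified. Fragments labeled with 6-FAM are cut with HpaI and quantified by capillary electrophoresis; DMSO defines baseline.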

Assay [5] is described as follows: ATG_DR4_LXR_CIS: Attagene CIS-FACTORIAL HepG2 Assay for human Liver X Receptor (LXR), DR4 submotif (AID 2282929). Conditions: HepG2 Attagene DR4 cis-reporter, mRNA transcription; actives raise or lower the signal. The method, boiled down:
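HepG2 cells were transiently transfected with multiple cis-regulated reporter units and dosed for 24 hours. The DR4 reporter mRNA was quantified by RT-PCR, 6-FAM labelling and capillary electrophoresis. Bidirectional fits used DMSO as baseline.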

Assay [6] has as its target Aryl hydrocarbon receptor (Homo sapiens) (UniProt P35869). Put plainly: ATG_Ahr_CIS: Attagene CIS-FACTORIAL HepG2 Assay for human Aryl Hydrocarbon Receptor (Ahr) (AID 2282930). To be noted: HepG2 AhR cis-factorial reporter transcription; actives raise or lower the signal. In short, it runs like this:
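HepG2 cells transiently transfected with cis-element-driven multiplexed reporter units; endogenous AhR activity read as reporter mRNA 24 h after dosing, via RT-PCR, 6-FAM labelling, HpaI digestion and capillary electrophoresis. Bidirectional fit relative to DMSO.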

The nature of assay [7]: ATG_AP_1_CIS: Attagene CIS-FACTORIAL HepG2 Assay for human Activator Protein 1 (AP-1) (AID 2282931). To be noted: HepG2 Attagene cis-factorial AP-1 reporter mRNA; actives raise or lower the signal. In short, it runs like this: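 HepG2 cells transiently transfected with cis-element-driven reporter transcription units, dosed for 24 hours. Reporter mRNA measured by RT-PCR, 6-FAM labelling, HpaI digestion and capillary electrophoresis. Bidirectional fitting against DMSO baseline.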

A short description of assay [8]: ATG_AP_2_CIS: Attagene CIS-FACTORIAL HepG2 Assay for human Activator Protein 2 (AP-2) (AID 2282932). To be noted: HepG2 AP-2 cis-reporter, Attagene transcription factor profiling; actives raise or lower the signal. The method, boiled down: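 Read-out: fluorescent reporter mRNA via RT-PCR and capillary electrophoresis, 24 h post-dose in transiently transfected HepG2. Endogenous factors drive cis-promoter reporters; gain or loss of signal fitted bidirectionally against DMSO.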

A short description of assay [9]: ATG_BRE_CIS: Attagene CIS-FACTORIAL HepG2 Assay for human Bone Morphogenetic Protein (BMP) Response Element (BRE) (AID 2282933). Conditions: HepG2 BMP response element reporter, Attagene transcription factor profiling; actives raise or lower the signal. The method, boiled down: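 Multiplexed cis-reporter assay, HepG2, 24 h exposure. mRNA from reporter units quantified via RT-PCR/CE; DMSO baseline; bidirectional curve fit.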

Assay [10] addresses Retinoic acid receptor alpha (Homo sapiens) (UniProt P10276). Put plainly: ATG_DR5_RAR_CIS: Attagene CIS-FACTORIAL HepG2 Assay for human Retinoic Acid Receptor Alpha (RARE), DR5 submotif (AID 2282934). Conditions: HepG2 Attagene cis-factorial RARE DR5 reporter, mRNA; actives raise or lower the signal. The method, boiled down: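 HepG2 cells transiently transfected with multiplexed reporter units; DR5 cis-element drives reporter through endogenous transcription factors. After 24 h dosing, reporter mRNA quantified by RT-PCR, fluorescent labeling, HpaI digestion and capillary electrophoresis; bidirectional fitting versus DMSO.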

In assay [11] the target is Transcription factor E2F1 (Homo sapiens) (UniProt Q01094). Put plainly: ATG_E2F_CIS: Attagene CIS-FACTORIAL HepG2 Assay for human E2F Transcription Factor 1 (AID 2282935). To be noted: HepG2 Attagene cis-reporter, E2F reporter RNA transcripts; actives raise or lower the signal. In short, it runs like this: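 Transient MRTU transfection of HepG2; 24 h compound exposure; RNA → oligo(dT) RT → PCR → FAM label → HpaI cut → CE fluorescence. Gain/loss of signal fit against DMSO.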
Chain of Transcription factor E2F1 (Homo sapiens) (Q01094 whole entry, looked up): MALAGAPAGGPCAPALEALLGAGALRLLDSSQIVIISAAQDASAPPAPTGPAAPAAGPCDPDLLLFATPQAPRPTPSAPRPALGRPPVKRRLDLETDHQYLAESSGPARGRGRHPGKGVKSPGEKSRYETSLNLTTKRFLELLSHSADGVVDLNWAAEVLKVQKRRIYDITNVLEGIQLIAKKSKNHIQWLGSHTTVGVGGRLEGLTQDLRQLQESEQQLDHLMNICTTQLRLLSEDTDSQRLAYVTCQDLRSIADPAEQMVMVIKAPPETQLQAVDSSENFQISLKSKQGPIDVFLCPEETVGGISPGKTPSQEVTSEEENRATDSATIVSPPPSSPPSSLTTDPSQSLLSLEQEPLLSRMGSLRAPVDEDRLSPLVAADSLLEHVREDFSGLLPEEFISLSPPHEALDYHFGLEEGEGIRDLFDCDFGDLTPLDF

Assay [12] can be described thus: ATG_E_Box_CIS: Attagene CIS-FACTORIAL HepG2 Assay for human Enhancer Box (E-box) (AID 2282936). To be noted: HepG2 E-box cis-reporter transcription, actives raise or lower the signal. In short, it runs like this:
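Transiently transfected HepG2, endogenous TF-driven reporters, 24 h dosing. Readout: RT-PCR plus capillary electrophoresis of fluorescent reporter fragments. Gain or loss of signal fitted bidirectionally against DMSO baseline.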

A short description of assay [13]: ATG_M_61_CIS: Attagene CIS-FACTORIAL HepG2 Assay for M61 Transcription Factor (Internal Marker) (AID 2282937). To be noted: HepG2 Attagene CIS-FACTORIAL M61 internal marker reporter; actives raise or lower the signal. The method, boiled down: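 HepG2 cells transiently transfected with multiplexed cis-promoter reporter units reporting endogenous transcription factor activity, measured 24 h after dosing. Reporter mRNA quantified by RT-PCR and capillary electrophoresis; bidirectional fit against DMSO baseline.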

Assay [14] is described as follows: ATG_EGR_CIS: Attagene CIS-FACTORIAL HepG2 Assay for human Early Growth Response 1 (EGR1) (AID 2282938). Conditions: HepG2 Attagene CIS-FACTORIAL EGR reporter mRNA; actives raise or lower the signal. The method, boiled down: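 HepG2 cells transiently transfected with cis-element-driven multiplexed reporter units, dosed for 24 h. EGR1-element reporter mRNA quantified by RT-PCR, 6-FAM labelling, HpaI digestion and capillary electrophoresis; bidirectional fit versus DMSO.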

Assay [15] is described as follows: ATG_M_19_CIS: Attagene CIS-FACTORIAL HepG2 Assay for M19 Transcription Factor (Internal Marker) (AID 2282939). To be noted: HepG2 Attagene CIS-FACTORIAL M19 internal marker reporter; actives raise or lower the signal. The method, boiled down: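 Signals come from fluorescence of labelled reporter-specific PCR fragments resolved by capillary electrophoresis, following 24 h treatment of HepG2 cells transfected with cis-promoter reporter units; activity was fitted in both directions relative to DMSO.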

A short description of assay [16]: ATG_ERE_CIS: Attagene CIS-FACTORIAL HepG2 Assay for Estrogen Response Element (ERE) (AID 2282940). Conditions: HepG2 ERE cis-reporter, Attagene RNA transcript; actives raise or lower the signal. In short, it runs like this: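 Fluorescence of capillary-separated, FAM-labelled reporter cDNA fragments indicates reporter mRNA levels in HepG2 cells exposed to chemicals for 24 h. Transient transfection with cis-regulated units; data fitted in both directions against DMSO.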

Assay [17] concerns the target Hepatocyte nuclear factor 3-beta (Homo sapiens) (UniProt Q9Y261). Put plainly: ATG_FoxA2_CIS: Attagene CIS-FACTORIAL HepG2 Assay for human Forkhead box A2 (FOXA2) (AID 2282942). To be noted: HepG2 cis-reporter transcription factor activity, 24 h; actives raise or lower the signal. In short, it runs like this:
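HepG2 transiently transfected with a multiplexed cis-promoter reporter library read endogenous FOXA2 activity. After 24 h compound exposure, reporter mRNA was quantified by RT-PCR, HpaI digestion and capillary electrophoresis. Bidirectional fit against DMSO.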

A short description of assay [18]: ATG_FoxO_CIS: Attagene CIS-FACTORIAL HepG2 Assay for human Forkhead box O (FoxO) (AID 2282943). To be noted: HepG2 Attagene cis-reporter, FoxO element, mRNA; actives raise or lower the signal. The method, boiled down:
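HepG2 cells transiently transfected with cis-element-driven reporter units report endogenous FoxO activity. After 24 h chemical exposure, reporter mRNA quantified by RT-PCR, fluorescent labeling, HpaI digestion and capillary electrophoresis; bidirectional fit versus DMSO.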

The nature of assay [19]: ATG_GATA_CIS: Attagene CIS-FACTORIAL HepG2 Assay for human GATA Binding Protein (AID 2282944). Conditions: HepG2 GATA cis-element reporter, Attagene multiplex mRNA; actives raise or lower the signal. The method, boiled down:
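After transfecting HepG2 cells with multiple cis-regulated reporter units, chemicals are dosed for 24 h; isolated RNA undergoes RT-PCR and fluorescent labeling before capillary electrophoresis, with activity expressed against DMSO.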

Assay [20] is described as follows: ATG_Ets_CIS: Attagene CIS-FACTORIAL HepG2 Assay for human Erythroblast Transformation Specific (ETS) (AID 2282941). To be noted: HepG2 ETS cis-reporter transcription, actives raise or lower the signal. In short, it runs like this: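 Bidirectional fit versus DMSO of reporter mRNA signal, detected by RT-PCR and capillary electrophoresis in HepG2 cells transiently transfected with cis-element reporters and dosed 24 h.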

The structures appear in SMILES notation. Inconclusive results are not listed. Calls of active or inactive are those of the source. The calls were made as follows, unless noted: active = hit-call score of the fitted dose curve at least 0.9, where 1 is the maximum; inactive = score below 0.9.

Chain of CCAAT/enhancer-binding protein beta (Homo sapiens) (P17676 whole entry, looked up): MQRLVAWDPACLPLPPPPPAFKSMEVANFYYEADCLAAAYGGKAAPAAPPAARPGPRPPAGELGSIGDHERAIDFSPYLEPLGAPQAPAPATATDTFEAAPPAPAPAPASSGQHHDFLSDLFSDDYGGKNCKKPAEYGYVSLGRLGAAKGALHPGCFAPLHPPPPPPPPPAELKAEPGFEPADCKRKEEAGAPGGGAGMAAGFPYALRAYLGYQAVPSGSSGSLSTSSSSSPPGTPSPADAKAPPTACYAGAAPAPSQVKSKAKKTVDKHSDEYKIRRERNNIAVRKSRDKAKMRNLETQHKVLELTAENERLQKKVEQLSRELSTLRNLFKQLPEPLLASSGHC
Chain of Retinoic acid receptor alpha (Homo sapiens) (P10276 whole entry, looked up): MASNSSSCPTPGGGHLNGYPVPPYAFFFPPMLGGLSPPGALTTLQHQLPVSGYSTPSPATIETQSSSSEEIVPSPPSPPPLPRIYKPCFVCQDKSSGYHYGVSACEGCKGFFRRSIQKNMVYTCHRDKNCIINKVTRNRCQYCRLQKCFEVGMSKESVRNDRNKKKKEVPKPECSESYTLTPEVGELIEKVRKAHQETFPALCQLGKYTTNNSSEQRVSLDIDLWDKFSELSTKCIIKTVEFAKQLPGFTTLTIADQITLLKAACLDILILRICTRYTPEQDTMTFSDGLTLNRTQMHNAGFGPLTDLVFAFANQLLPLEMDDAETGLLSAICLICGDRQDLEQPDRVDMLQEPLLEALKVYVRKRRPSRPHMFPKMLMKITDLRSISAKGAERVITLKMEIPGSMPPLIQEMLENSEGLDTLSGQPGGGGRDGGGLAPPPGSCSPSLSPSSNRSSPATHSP
Chain of Hepatocyte nuclear factor 3-beta (Homo sapiens) (Q9Y261 whole entry, looked up): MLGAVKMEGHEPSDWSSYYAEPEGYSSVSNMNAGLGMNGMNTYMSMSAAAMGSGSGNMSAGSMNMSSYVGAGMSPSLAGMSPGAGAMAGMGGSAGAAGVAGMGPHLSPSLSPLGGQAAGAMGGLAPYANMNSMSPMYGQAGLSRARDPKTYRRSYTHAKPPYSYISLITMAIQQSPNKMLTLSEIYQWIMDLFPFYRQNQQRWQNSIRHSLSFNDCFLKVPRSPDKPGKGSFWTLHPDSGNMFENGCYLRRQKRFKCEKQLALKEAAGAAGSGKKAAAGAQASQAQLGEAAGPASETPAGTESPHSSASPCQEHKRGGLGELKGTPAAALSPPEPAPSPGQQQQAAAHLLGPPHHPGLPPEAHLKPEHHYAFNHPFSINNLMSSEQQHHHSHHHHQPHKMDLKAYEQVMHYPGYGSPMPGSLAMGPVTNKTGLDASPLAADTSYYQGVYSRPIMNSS
Chain of Aryl hydrocarbon receptor (Homo sapiens) (P35869 whole entry, looked up): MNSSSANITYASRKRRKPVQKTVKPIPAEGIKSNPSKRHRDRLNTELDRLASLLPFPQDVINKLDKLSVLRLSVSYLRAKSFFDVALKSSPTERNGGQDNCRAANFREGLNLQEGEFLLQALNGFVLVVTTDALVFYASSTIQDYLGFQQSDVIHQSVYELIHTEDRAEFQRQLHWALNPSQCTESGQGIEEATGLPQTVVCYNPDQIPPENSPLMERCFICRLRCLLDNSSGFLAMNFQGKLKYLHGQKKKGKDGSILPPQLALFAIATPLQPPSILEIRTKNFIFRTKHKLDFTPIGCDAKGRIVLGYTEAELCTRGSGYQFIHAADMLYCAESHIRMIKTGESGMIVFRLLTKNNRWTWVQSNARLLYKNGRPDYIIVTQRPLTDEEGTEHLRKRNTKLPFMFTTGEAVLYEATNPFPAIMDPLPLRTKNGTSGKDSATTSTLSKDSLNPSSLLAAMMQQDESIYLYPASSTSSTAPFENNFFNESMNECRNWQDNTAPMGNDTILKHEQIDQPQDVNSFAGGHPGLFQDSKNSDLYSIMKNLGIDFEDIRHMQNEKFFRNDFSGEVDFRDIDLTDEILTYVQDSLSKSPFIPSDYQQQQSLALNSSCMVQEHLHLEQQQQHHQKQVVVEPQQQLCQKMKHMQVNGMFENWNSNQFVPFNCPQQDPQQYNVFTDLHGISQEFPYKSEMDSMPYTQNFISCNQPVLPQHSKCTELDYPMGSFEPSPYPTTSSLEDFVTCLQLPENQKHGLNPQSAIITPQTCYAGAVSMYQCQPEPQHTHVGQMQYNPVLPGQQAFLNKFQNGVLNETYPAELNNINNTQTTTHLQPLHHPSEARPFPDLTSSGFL

The term AC50 denotes the midpoint of the concentration-response curve, whichever way the signal moves. Consider `NC(O)(C(F)(F)F)C(F)(F)F`, for which the call in assay [1], in [2], in assay [3], in assay [4], in [5] and in [7] was inactive. Moreover, the call in [8], in assay [9], in [10], in assay [11], in assay [12] and in [13] was inactive. Also, the result in [14], in assay [15], in assay [16], in assay [17], in assay [18] and in [19] was inactive. Moreover, the concentration at half-maximal activity (AC50) in assay [6] is 126 µM (active).
As for `CC(C)Nc1ccc(NC(C)C)c2c1C(=O)c1ccccc1C2=O`, the call in [1], in [2], in assay [3], in assay [4], in assay [5] and in assay [7] was inactive. Moreover, the outcome in assay [8], in assay [9], in assay [10], in assay [11], in assay [12] and in assay [13] was inactive. Moreover, the call in [14], in assay [15], in assay [17], in [18] and in assay [19] was inactive.
As to `CCC(C)CO` (centres undefined), the result in assay [1], in assay [2], in assay [3], in assay [4], in assay [5] and in assay [7] was inactive. Also, the compound was classed as inactive in [8], in assay [9], in [10], in assay [11], in assay [12] and in [13]. In addition, the compound was classed as inactive in assay [14], in assay [16], in assay [17] and in [18].
For `C=CC(=O)OCC(F)(F)C(F)(F)C(F)(F)COC(=O)C=C`, the outcome in assay [1], in assay [2], in assay [3], in assay [6], in assay [7] and in [9] was inactive. In addition, the result in assay [10], in [11], in assay [13], in assay [15], in assay [20] and in assay [17] was inactive. For the same compound, the call in [18] was inactive. Also, the AC50 is 31.6 µM (active) in [4], 31.7 µM (active) in [5], 78.6 µM (active) in assay [12] and 42.4 µM (active) in assay [14].

The values above are taken from PubChem BioAssay (EPA / NIEHS).
